Drawing on PubChem BioAssay (Tox21), this text covers Potency for 24 molecules.

Records with an inconclusive call do not appear. The source made the active and inactive calls. Unless noted, the call rests on the fitted dose curve; in most records, active means well fitted curve in the direction sought with a large enough effect in the repeat runs; inconclusive means weak or mixed curves; inactive means no such curve, though single readings can be large; an effect the other way counts as inactive or inconclusive. Positions of bridges follow the written chain, without caps; N, C: chain ends. Non-standard residues stand in square brackets, D forms with d. Residues, ends and D or L forms follow the SMILES beside them. pGlu = O=C1CC[C@@H](C(=O)O)N1

Assay [1] in a line: qHTS assay to identify small molecule antagonists of the glucocorticoid receptor (GR) signaling pathway - cell viability counter screen (AID 720693). Further: nearly all actives have a fitted effect of over 55% in size. Further: potency means the concentration at half of the fitted maximal effect.
A short description of assay [2]: qHTS assay for identifying genotoxic compounds that show differential cytotoxicity against isogenic chicken DT40 cell lines with known DNA damage response pathways - wild type cell line (AID 743012). Further: nearly all actives have a fitted effect of over 60% in size. Further: potency means the concentration at half of the fitted maximal effect. The method, boiled down:
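Wild type DT40, 300 cells/well, ~0.5 h settle at 37 C/5% CO2; compounds in DMSO added by pintool; 40 h at 37 C/5% CO2; CellTiter-Glo, 30 min RT; luminescence.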

Assay [3] in a line: qHTS assay for identifying genotoxic compounds that show differential cytotoxicity against isogenic chicken DT40 cell lines with known DNA damage response pathways - Rev3 mutant cell line (AID 743014). Further: nearly all actives have a fitted effect of over 55% in size. Further: potency means the concentration at half of the fitted maximal effect. In general terms: Quantitative high-throughput screening tests each substance at several concentrations.
Assay [4] is described as follows: qHTS assay for identifying genotoxic compounds that show differential cytotoxicity against isogenic chicken DT40 cell lines with known DNA damage response pathways - Rad54/Ku70 mutant cell line (AID 743015). Further: nearly all actives have a fitted effect of over 60% in size. Further: potency means the concentration at half of the fitted maximal effect.
Assay [5] is described as follows: qHTS assay to identify small molecule antagonists of the androgen receptor (AR) signaling pathway - cell viability counter screen (AID 743033; further: nearly all actives have a fitted effect of over 45% in size).
A short description of assay [6]: qHTS assay to identify small molecule antagonists of the androgen receptor (AR) signaling pathway using the MDA cell line - cell viability counter screen (AID 743041; further: nearly all actives have a fitted effect of over 45% in size; further: potency means the concentration at half of the fitted maximal effect). The method, boiled down:
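Cells were plated at 3,000 per well and left 5 h. Compounds in DMSO were then pinned in, followed by R1881. After 16 h at 37C, CellTiter-Fluor fluorescence gave viability.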

Assay [7] has as its target Androgen receptor (Homo sapiens) (UniProt P10275). Nature of the assay: qHTS assay to identify small molecule agonists of the androgen receptor (AR) signaling pathway using the MDA cell line (AID 743040; further: nearly all actives have a fitted effect of over 20% in size). A digest of the protocol:
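Cells plated, 5 h at 37C/0% CO2; compound or DMSO pinned; 16 h at 37C; ONE-Glo added; luminescence measured after 30 min at room temperature. Reporter line: MDA-kb2 with MMTV-luciferase responsive to AR and GR.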

The target is the same in assay [8]. Description: qHTS assay to identify small molecule antagonists of the androgen receptor (AR) signaling pathway using the MDA cell line (AID 743042; further: nearly all actives have a fitted effect of over 55% in size; further: potency means the concentration at half of the fitted maximal effect). A digest of the protocol:
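Antagonist mode: compounds plus R1881 agonist added to MDA-kb2 AR-luc cells, incubated 16 h at 37C. Luciferase reporter luminescence quantified, with multiplexed CellTiter-Fluor readout for cell viability.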

For assay [9] the target is unchanged. Description: qHTS assay to identify small molecule agonists of the androgen receptor (AR) signaling pathway (AID 743036; active means well fitted activation curve with a large enough effect in the signal ratio in the repeat runs, with a control signal flat, not every such curve was filed as active; the % refers to the signal ratio). A digest of the protocol: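 Following a 4 h settling period, AR-UAS-bla HEK293 cells were dosed with compounds for 16 h at 37C. A 2 h room-temperature incubation with LiveBLAzer B/G FRET substrate preceded the fluorescence measurement.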

Chain of Androgen receptor (Homo sapiens) (P10275 whole entry, looked up): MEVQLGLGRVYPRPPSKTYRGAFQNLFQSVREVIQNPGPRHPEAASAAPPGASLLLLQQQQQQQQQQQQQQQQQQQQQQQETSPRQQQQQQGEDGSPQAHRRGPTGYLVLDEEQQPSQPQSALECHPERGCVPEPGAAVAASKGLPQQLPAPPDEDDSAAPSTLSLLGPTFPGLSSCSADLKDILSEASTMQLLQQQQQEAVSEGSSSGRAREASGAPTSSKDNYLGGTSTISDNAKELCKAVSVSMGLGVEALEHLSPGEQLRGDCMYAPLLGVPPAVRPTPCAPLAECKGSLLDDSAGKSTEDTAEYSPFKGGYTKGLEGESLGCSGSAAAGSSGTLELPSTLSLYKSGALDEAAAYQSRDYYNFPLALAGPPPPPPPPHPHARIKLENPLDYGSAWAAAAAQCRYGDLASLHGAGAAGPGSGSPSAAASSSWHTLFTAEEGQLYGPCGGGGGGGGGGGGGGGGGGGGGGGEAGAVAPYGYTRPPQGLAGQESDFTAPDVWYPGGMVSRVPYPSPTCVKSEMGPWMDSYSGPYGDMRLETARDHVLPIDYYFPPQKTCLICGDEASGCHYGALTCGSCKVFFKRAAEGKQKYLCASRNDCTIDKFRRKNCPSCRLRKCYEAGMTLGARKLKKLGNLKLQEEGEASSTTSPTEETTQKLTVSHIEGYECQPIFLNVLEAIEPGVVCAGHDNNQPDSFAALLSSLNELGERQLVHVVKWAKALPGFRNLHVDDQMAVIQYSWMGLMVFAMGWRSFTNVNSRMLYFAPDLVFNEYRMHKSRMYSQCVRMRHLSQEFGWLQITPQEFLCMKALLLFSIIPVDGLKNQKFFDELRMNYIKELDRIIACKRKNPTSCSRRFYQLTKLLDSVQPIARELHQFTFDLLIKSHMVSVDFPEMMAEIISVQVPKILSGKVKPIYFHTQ

Turning to `C/C=C(/CC[C@@H](C)[C@H]1CC[C@H]2C3=CC[C@H]4[C@H](C)[C@@H](O)CC[C@]4(C)[C@H]3CC[C@]12C)C(C)C`, the Potency result in assay [1], in assay [2], in [3], in [4], in assay [5] and in assay [6] was “inactive” in each case.

On to `COc1ccc(CC2c3cc(OC)c(OC)cc3CC[N+]2(C)CCC(=O)OCCCCCOC(=O)CC[N+]2(C)CCc3cc(OC)c(OC)cc3C2Cc2ccc(OC)c(OC)c2)cc1OC` (configuration not stated), for which the Potency entry in assay [1], in assay [2], in assay [3], in [4], in assay [5] and in assay [6] was “inactive” throughout.

`CCOC(=O)Oc1c(OC)cc(C(=O)O[C@@H]2C[C@@H]3CN4CCc5c([nH]c6cc(OC)ccc56)[C@H]4C[C@@H]3[C@H](C(=O)OC)[C@H]2OC)cc1OC`: the Potency entry in [1], in assay [5] and in assay [6] was “inactive” throughout. Also, the Potency in assay [2] is 10.1 µM (active); in assay [3], 11.4 µM (active); in assay [4], 12.7 µM (active).

Consider `CC(=O)N(CC(C)C(=O)O)c1c(I)cc(I)c(N)c1I` (configuration not stated), for which the Potency result in [1], in [2], in assay [3], in assay [4], in assay [5] and in assay [6] was “inactive” in each case.

Turning to `CC[C@H](C)[C@H](NC(=O)[C@H](Cc1ccccc1)NC(=O)[C@H](C)NC(=O)[C@H](CC(=O)O)NC(=O)[C@H](CCCCN)NC(=O)[C@H](CO)NC(=O)[C@@H]1CCCN1C(=O)[C@@H]1CCC(=O)N1)C(=O)NCC(=O)N[C@@H](CC(C)C)C(=O)N[C@@H](CCSC)C(N)=O` ([pGlu]PSKDAFIGLM-NH2), the Potency result in assay [1], in assay [2], in assay [3], in assay [4], in [5] and in assay [6] was “inactive” each time.

As for `C[C@]12CC[C@@H]3c4ccc(O)cc4CC[C@H]3[C@@H]1CC[C@@H]2OP(=O)(O)O`, the Potency result in assay [1], in assay [2], in assay [3], in [4], in assay [5] and in assay [6] was “inactive” each time.

In the case of `NCCCC[C@H](NC(=O)[C@@H]1CCCN1C(=O)[C@@H]1CSSC[C@H](NC(=O)CNC(=O)CNC(=O)CN)C(=O)N[C@@H](Cc2ccc(O)cc2)C(=O)N[C@@H](Cc2ccccc2)C(=O)N[C@@H](CCC(N)=O)C(=O)N[C@@H](CC(N)=O)C(=O)N1)C(=O)NCC(N)=O` (H-GGGCYFQNCPKG-NH2; disulfide 4-9), the Potency result in [1], in assay [2], in [3], in [4], in [5] and in assay [6] was “inactive” in each case.

`CN1CCN(CCCN2c3ccccc3Sc3ccccc32)CC1`: the Potency result in assay [1] and in assay [6] was “inactive” each time. Besides, the Potency was 9.44 µM (active) in assay [2], 11.9 µM (active) in [3] and 13.3 µM (active) in assay [4].

As to `CCC(C)[C@@H](N)C(=O)O` (some centres not stated), the Potency entry in assay [1], in assay [2], in [3], in assay [4] and in assay [6] was “inactive” each time.

As to `Cc1cc(-c2ccc(N=Nc3c(S(=O)(=O)O)cc4cc(S(=O)(=O)O)cc(N)c4c3O)c(C)c2)ccc1N=Nc1c(S(=O)(=O)O)cc2cc(S(=O)(=O)O)cc(N)c2c1O`, the Potency result in assay [1] is “inactive”. For the same molecule, the Potency in assay [2] was 9.44 µM (active); in [3], 7.5 µM (active); in assay [4], 10.6 µM (active); in assay [6] it was 13.3 µM (active).

Take `COc1cc(Br)c(C[N+]2(CCOCCC3CCC4CC3C4(C)C)CCOCC2)cc1OC` (configuration not stated): the Potency result in assay [1], in [7] and in assay [6] was “inactive” throughout. The Potency in assay [2] is 1.5 µM (active); in assay [3], 2.66 µM (active); in assay [4] it was 2.66 µM (active).

For the molecule `O=C1NC(=O)[C@H]2[C@@H]1[C@@H]1C=C[C@H]2C1`, the Potency entry in assay [1], in [2], in assay [3], in assay [4] and in [6] was “inactive” each time.

Consider `CN(C)CC/C=C1/c2ccccc2CSc2ccccc21`, for which the Potency entry in assay [1], in assay [7], in assay [6] and in assay [8] was “inactive” each time. For the same molecule, the Potency was 11.4 µM (active) in [2], 12.7 µM (active) in assay [3] and 12.7 µM (active) in assay [4].

Turning to `CCCCCCC(=O)O[C@H]1CC[C@H]2[C@@H]3CCc4cc(O)ccc4[C@H]3CC[C@]12C`, the Potency result in assay [1], in assay [2], in assay [3], in [4] and in assay [6] was “inactive” in each case.

Regarding `COc1cc2c(cc1OC)[C@@H](c1ccccc1)CN(C)CC2`, the Potency entry in assay [1], in assay [3], in [4], in assay [9], in assay [7] and in [6] was “inactive” in each case. In addition, the Potency result in [8] is “inactive”. For the same molecule, in assay [2], the Potency is 23.7 µM (active).

With `CCCC(=O)Nc1c(I)cc(I)c(CC(CC)C(=O)O)c1I` (configuration not stated), the Potency entry in [1], in assay [2], in assay [3], in assay [4] and in assay [6] was “inactive” throughout.

With `CCCCCc1ccc(C)cc1O`, the Potency result in assay [1], in assay [2], in assay [3], in assay [4], in assay [7] and in [6] was “inactive” each time. Also, the Potency result in assay [8] is “inactive”.

Regarding `COc1ccc(C[C@H](N)C(=O)N[C@H]2[C@@H](O)[C@H](n3cnc4c(N(C)C)ncnc43)O[C@@H]2CO)cc1`, the Potency in [1] is 4.77 µM (active); in assay [2] it was 0.841 µM (active); in assay [3] it was 0.75 µM (active); in assay [6], 7.5 µM (active). The Potency entry in [4] is “inactive”.

For `CCN(CC)CCCC(C)Nc1cc(/C=C/c2ccccc2Cl)nc2cc(Cl)ccc12` (configuration not stated), the Potency entry in assay [1] and in assay [6] was “inactive” each time. In addition, the Potency in [2] was 26.6 µM (active); in assay [3], 29.8 µM (active); in [4], 29.8 µM (active).

Consider `C#C[C@]1(OC(C)=O)CC[C@H]2[C@@H]3CCC4=CC(=O)CC[C@@H]4[C@H]3CC[C@@]21C`, for which the Potency is 6.01 µM (active) in assay [1], 4.22 µM (active) in assay [2], 10.6 µM (active) in assay [3] and 8.41 µM (active) in assay [4]. In [6], the Potency result is “inactive”.

As to `CS(=O)(=O)OCCCNCCCOS(C)(=O)=O`, the Potency result in assay [1], in assay [2], in [3], in assay [4] and in assay [6] was “inactive” in each case.

For the molecule `CC1(S(=O)(=O)O)CC(=O)c2ccccc2C1=O` (configuration not stated), the Potency result in assay [1] and in [7] was “inactive” each time. For the same molecule, the Potency was 9.44 µM (active) in [2], 11.9 µM (active) in assay [3], 11.9 µM (active) in assay [4] and 29.8 µM (active) in assay [8].

Take `Nc1nc2[nH]cc(CCc3ccc(C(=O)N[C@@H](CCC(=O)O)C(=O)O)cc3)c2c(=O)[nH]1`: the Potency entry in assay [1] and in assay [6] was “inactive” throughout. Besides, the Potency in assay [2] was 0.0266 µM (active); in assay [3], 0.0119 µM (active); in assay [4], 0.0106 µM (active).

Regarding `CO[C@H]1C[C@@H]2CC[C@@H](C)[C@@](O)(O2)C(=O)C(=O)N2CCCC[C@H]2C(=O)O[C@H]([C@H](C)C[C@@H]2CC[C@@H](OCCO)[C@H](OC)C2)CC(=O)[C@H](C)/C=C(\C)[C@@H](O)[C@@H](OC)C(=O)[C@H](C)C[C@H](C)/C=C/C=C/C=C/1C`, the Potency in [1] was 23.9 µM (active); in assay [2], 0.0094 µM (active); in assay [3], 0.0075 µM (active); in assay [4] it was 0.0168 µM (active); in [8], 23.7 µM (active). The Potency entry in assay [7] was “inactive”.
